Over roughly 110,000 compounds, “z-score” has its median near -0.1; the highest 2% begin near 2. The sample as a whole holds a higher share of the highest values than the screen did. The source made the active and inactive calls.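 Rule for the calls: active = z-score in the third read window above 3 or below -3; inactive = the rest.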
target: Metabotropic glutamate receptor 8 (Rattus norvegicus) (UniProt P70579); test: mGluR8 Gi/Go-coupled signaling modulation – cell-based, rat, thallium flux, HTS, primary screen (AID 488969); conditions: HEK293 rat mGluR8, GIRK (G protein-gated inwardly rectifying potassium channel) thallium flux, FluoZin2; at 10 µM; stronger effect = higher value; submaximal glutamate (EC20) added with thallium
Sequence (P70579 whole entry, looked up): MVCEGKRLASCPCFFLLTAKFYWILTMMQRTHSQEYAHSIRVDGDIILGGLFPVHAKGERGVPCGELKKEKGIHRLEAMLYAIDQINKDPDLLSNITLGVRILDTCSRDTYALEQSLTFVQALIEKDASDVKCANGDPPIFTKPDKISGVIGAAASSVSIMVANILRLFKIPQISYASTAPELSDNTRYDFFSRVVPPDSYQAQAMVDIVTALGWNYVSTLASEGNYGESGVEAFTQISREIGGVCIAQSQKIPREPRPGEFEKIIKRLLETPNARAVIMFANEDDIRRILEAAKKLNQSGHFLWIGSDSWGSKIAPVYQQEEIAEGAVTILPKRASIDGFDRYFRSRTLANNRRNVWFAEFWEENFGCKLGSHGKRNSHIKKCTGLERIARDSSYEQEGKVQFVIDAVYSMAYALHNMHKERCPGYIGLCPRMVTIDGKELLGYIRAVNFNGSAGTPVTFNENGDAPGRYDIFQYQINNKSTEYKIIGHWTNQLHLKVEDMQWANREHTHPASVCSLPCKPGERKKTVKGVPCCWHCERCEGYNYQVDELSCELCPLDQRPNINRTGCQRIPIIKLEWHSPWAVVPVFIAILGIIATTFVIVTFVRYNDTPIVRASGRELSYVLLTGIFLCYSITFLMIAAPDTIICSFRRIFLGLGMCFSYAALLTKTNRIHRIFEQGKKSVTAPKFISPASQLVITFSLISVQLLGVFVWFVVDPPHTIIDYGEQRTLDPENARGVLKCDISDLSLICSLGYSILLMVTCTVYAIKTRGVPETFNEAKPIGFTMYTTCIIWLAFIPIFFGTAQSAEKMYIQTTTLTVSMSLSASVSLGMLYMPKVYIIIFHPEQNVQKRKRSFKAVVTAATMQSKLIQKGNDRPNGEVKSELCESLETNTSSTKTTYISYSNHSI

SMILES | z-score
CCCOc1cccc(C(=O)NC(=S)Nc2cccc(C(F)(F)F)c2)c1 | 3.57 (active)
Cc1ccc(NC(=O)NC2CCN(S(=O)(=O)c3ccc(F)cc3)CC2)cc1 | 0.564
CCn1c(SCc2nc3ccccc3c(=O)[nH]2)nc2ccccc2c1=O | -0.672
O=[N+]([O-])c1cc(C(F)(F)F)ccc1N1CCN(S(=O)(=O)c2ccc3ccccc3c2)CC1 | -0.295
CCc1nc(SCC(=O)Nc2nnc(CC)s2)c2c(C)c(C)sc2n1 | 8.71 (active)
O=c1n(Cc2ccc(Cl)cc2)c2sc3c(c2c2ncnn12)CCCC3 | -0.595
O=C(O)Cc1csc(Nc2cccc(Cl)c2)n1 | 0.819
CC(C)[C@H](NC(=O)OC(C)(C)C)c1nnc(SCC(=O)Nc2ccc(Br)cc2)o1 | -0.355
C1=C(CCNc2nnnn2-c2ccccc2)CCCC1 | -0.26
COc1ccc(NS(=O)(=O)c2ccc(Br)s2)cc1OC | 2.11
COc1cccc(C2c3c(oc4ccc(F)cc4c3=O)C(=O)N2CCN2CCOCC2)c1OC (configuration not stated) | -0.574
CCOC(=O)N1CCC(NC(=O)c2ccc(CS(=O)(=O)c3ccc(OC)cc3)o2)CC1 | -0.141
COc1ccc2c(CC(=O)NC3CCCc4ccccc43)coc2c1 (configuration not stated) | -0.484
Cc1nc(C)c(C(=O)N/N=C/c2cn(C)c3ccccc23)s1 | 0.0943
COCCn1c(=S)[nH]c2cc(C(=O)N3CCN(c4ccc(F)cc4)CC3)ccc2c1=O | 4.3 (active)
Clc1ccc(-n2ncc3c(NCc4ccc5c(c4)OCO5)ncnc32)cc1 | -0.426
CCC(C)[C@H](NC(=O)Nc1ccc2c(c1)OCCO2)C(=O)O (some centres not stated) | -0.196
COc1ccc(C(CC(=O)O)NC(=O)c2ccccc2)cc1OC (configuration not stated) | -0.105
COC(=O)C1=C(C(=O)c2ccccc2)C(c2ccc(OC)c(OC)c2)Nc2nnnn21 (configuration not stated) | 0.0695
COc1ccc(CCNc2oc(COc3ccccc3)nc2C#N)cc1 | -0.509
Cc1nc(C)c(C(=O)Nc2cccc(Cl)c2)o1 | 0.108

SMILES | z-score
CCOC(=O)c1c(NC(=S)Nc2ccccc2)sc2c1CCCCC2 | 3.94 (active)
CCOc1ccccc1NC(=S)NC(=O)CCCOc1ccc(Cl)cc1Cl | -0.0571
CCc1nnc(NC(=O)c2ccc(S(=O)(=O)N3CCc4ccccc4C3)cc2)s1 | -0.158
O=C(NCc1nc2ccccc2[nH]1)c1cccc(S(=O)(=O)N2CCCC2)c1 | 2.4
CC(C)n1c(O)c(N=Nc2ccccn2)c2ccccc21 | 2.21
CCOC(=O)c1cnc(SC)nc1N | -0.0813
CCOc1ccc(C(=O)CN2CCN(S(=O)(=O)c3ccc(Br)cc3)CC2)cc1 | 4.08 (active)
CCCC1S/C(=N/N=C/c2ccc(C)cc2)N(Cc2ccc(OC)cc2)C1=O (configuration not stated) | 0.151
Clc1ncnc2scc(C3COc4ccccc4O3)c12 (configuration not stated) | -0.228
O=C(CN(Cc1ccc2c(c1)OCO2)C(=O)c1cnsn1)NC1CCCC1 | -0.186
Cc1ccccc1NC(=O)c1nc[nH]c1C(=O)NCc1ccccc1 | 2.57
CCOc1cc([C@H]2[C@@H]3CCCC[C@]3(O)CCN2CC(=O)NCc2ccco2)ccc1O | -0.351
Cc1ccc(C(=O)Nc2nc(=O)n(C(=O)C3CC3)s2)cc1 | -0.185
O=C(CCn1cccc1)Nc1cc(F)ccc1F | -0.224
COc1ccc(OC)c(NC(=O)CSc2nnc(CNC(=O)c3ccco3)o2)c1 | -0.27
CC(=O)C1=C(C)NC(SCC(=O)c2ccccc2)=C(C#N)C1c1ccco1 (configuration not stated) | -1.16
COc1ccc(CC(=O)Nc2cccc(-c3csc(C)n3)c2)cc1 | 1.88
O=C(CSc1nnc(-c2ccccn2)n1Cc1ccco1)c1ccccc1 | 1.88
CCOC(=O)c1cc2c(ccn2C)n1CC(=O)N(Cc1ccccc1)c1ccc(F)cc1 | 1.2
O=C(NCc1ccccn1)c1c(Cl)cccc1Cl | 0.0849
O=S(=O)(NCCOc1cccc2cccnc12)c1ccc(F)cc1 | -0.153

SMILES | z-score
Cc1ccc(NC(=O)COC(=O)CCC(=O)c2ccc(Cl)cc2)cc1S(=O)(=O)N(C)C | 3.92 (active)
Cn1c(=O)cc(OCCCC(=O)Nc2ccccn2)c2ccccc21 | -0.243
O=C(COc1ccccc1Cl)Nc1cc(Cl)ccc1Oc1ccccc1 | -0.0408
Cc1c(NC(=O)C2C3C=CC(C3)C2C(=O)O)c(=O)n(-c2ccccc2)n1C (configuration not stated) | 0.15
Cc1cc(C)cc(NC(=O)C(Nc2ccccc2)c2ccccc2)c1 (configuration not stated) | 0.168
Cn1nc(C(=O)NC2CCCCCC2)ccc1=O | 1.32
Cc1ccc(Nc2nc(C)c(CCC(C)C)c(=O)[nH]2)cc1 | 0.22
Cc1ccccc1NC(=O)COC(=O)CNC(=O)c1sc2ccccc2c1Cl | -1.08
Cc1ccc(/C=C/C(=O)c2cc(Br)ccc2OC(=O)c2ccco2)cc1 | -0.117
O=c1c2cccnc2[nH]c(=S)n1Cc1ccccc1 | 3 (active)
COc1ccc(CNc2nc(-c3cccnc3)nn2C(=O)c2ccco2)cc1 | 9.48 (active)
CCOC(=O)c1cc(-c2ccccc2)sc1NC(=O)c1ccc(OC)cc1 | -0.199
N=c1n(Cc2ccccc2)c2ccccc2n1CC(O)COc1ccccc1 (configuration not stated) | 0.257
COc1cccc(Nc2ncnc3ccccc23)c1 | -0.25
CCN(CCCNC(=O)CCNC(=O)Cn1ccc2ccccc2c1=O)c1ccccc1 | -0.46
CCOC(=O)c1c(-c2ccccc2)csc1NC(=O)C1CCCO1 (configuration not stated) | -0.568
CC1(C)CC(=O)N(CC(=O)O)c2ccccc2S1(=O)=O | -0.22
CSc1nc(C)cc(Oc2ccc(OCCOc3ccccc3)nn2)n1 | -0.702
CC1Nc2nc(N(C)C)[nH]c(=O)c2NC1C (configuration not stated) | 0.838
Cc1cccc(N=c2oc3cc(O)ccc3cc2C(N)=O)c1 | 0.0144

— PubChem BioAssay AID488969 (Vanderbilt High Throughput Screening Facility, 2010)
